Structures are written as SMILES. The whole screen tested about 190,000 compounds, of which about 3,100 (1.6%) were called active. The entries come from a sample that favours actives as a whole. Unmarked numbers belong to inactive results. No stated cut-off is given here; in the data, active means fold change above about 3.3; inconclusive means no clear call, values can overlap the other calls; inactive means below that.

This assay can be described thus: NF-kB upregulation, human neuronal cells – cell-based, HTS, primary screen (AID 1239). To be noted: NF-kB reporter expression, at 12.5 µM, active compounds read high.
Regarding `CC(O)CNCCOc1cccc(Oc2ccccc2)c1` (stereo not drawn), the fold change was 1.14.
The result for `CC1=NN(c2ccccc2)C(=O)C1C(=O)c1ccc([N+](=O)[O-])cc1` (stereo not drawn) reads 0.91.
The result for `O=C(Nc1ccccc1)c1cc2ccccc2[nH]1` reads 3.43 (active); that for `O=C(c1ccc2c(c1)N(Cc1ccc(F)cc1)C(=O)c1ccccc1S2(=O)=O)N1CCN(c2ccccn2)CC1`, 0.68.
The result for `CCCC1(C(=O)OC)NC(c2ccco2)C2C(=O)N(C)C(=O)C21` (stereo not drawn) reads 1; that for `CS(=O)(=O)c1sc2nc(-c3ccccc3)cc(-c3ccccc3)c2c1N`, 1.16.
`CCN(CC)CCNc1nc(-c2ccc(OC(F)F)cc2)c(C)s1`: the fold change was 0.94.
The result for `OCCNCc1cccc(OCc2ccccc2Cl)c1` reads 0.98; that for `COc1cc(NC(=S)NCc2ccc(S(N)(=O)=O)cc2)cc(OC)c1`, 1.03.
On to `CCc1ccc(NC(=O)N2CCN(c3ccccc3)CC2)cc1`, for which the fold change was 1.34.
The result for `O=C(COc1cccc2ccccc12)Nc1cc(S(=O)(=O)N2CCOCC2)ccc1N1CCOCC1` reads 0.47; that for `Cc1ccc(-n2cc3ccc([N+](=O)[O-])cc3n2)cc1`, 9.31 (active); that for `Cc1nc2cc(NC(=O)NCc3ccccc3)ccc2o1`, 1.54.
The result for `CCn1cc(CN2CCCC(CNS(=O)(=O)Cc3ccccc3)C2)cn1` (stereo not drawn) reads 0.89; that for `O=C(CSCc1ccccc1)N1CCc2ccccc21`, 5.86 (active).
Take `CCN1CCN(c2ccc([N+](=O)[O-])cc2C(=O)c2ccc(Cl)cc2)CC1`: the fold change was 1.37.
The result for `CC(=O)c1sc(NC(=O)c2cccc3ccccc23)nc1C` reads 0.7; that for `CC(C)(C)C1CCC(C(=O)Nc2cccnc2)CC1` (stereo not drawn), 0.97; that for `CSc1ccccc1C(=O)NCc1ccccc1`, 1.09.
The result for `Cc1cccc(-n2c(C)cc(/C=N/NC(N)=S)c2C)c1` reads 1.29; that for `CCOc1ccc(Nc2nc(Cl)nc(N3CCN(c4ccc(OC)cc4)CC3)n2)cc1`, 0.61.
The result for `Cc1ccccc1Nc1nc(N)nc(CSc2nnc3ccccn23)n1` reads 1.69; that for `COc1ccc(-c2ccc(CCC(=O)O)n2-c2ccc(O)cc2)cc1`, 0.84.
Turning to `CC(CNC(=O)c1ccc(N)cc1)NC(=O)c1ccc(N)cc1` (stereo not drawn), the fold change was 1.46.
The result for `O=C(O)c1cccc(N=NN2CCCCCC2)c1` reads 5.59 (active); that for `COc1ccc(/C=C/CN2CCCC(C(=O)c3cc(F)ccc3F)C2)cc1` (stereo not drawn), 1.06.
The result for `O=C(c1ccc(F)cc1)N1CCCC(c2nc(-c3cccs3)no2)C1` (stereo not drawn) reads 0.86; that for `c1ccc(-n2ncc3c(N4CCCC4)ncnc32)cc1`, 5.1 (active); that for `CCN(C(=O)c1ccc(Br)cc1)c1ccccc1`, 1.19.
The result for `CC1=NCCN1S(=O)(=O)c1cccc([N+](=O)[O-])c1` reads 1.03.
On to `CCC(=O)NC(=Nc1nc2ccccc2s1)NC(=O)CC`, for which the fold change is 6.73 (active).
The result for `CC(C)(C)n1ncc2c(=O)n(Cc3ccc(Cl)cc3)cnc21` reads 1.03; that for `COc1ccc(OC)c(NC(=O)CN2CCN(C(=O)c3ccco3)CC2)c1`, 1.07.
The result for `NC(N)=Nc1nc2ccc(Br)cc2c(=O)[nH]1` reads 3.87 (active).
The result for `COc1ccc2c3c(c(=O)oc2c1OCC(=O)C(C)(C)C)CCCC3` reads 1.12; that for `COc1ccc(CC(=O)NC(C)CCc2ccccc2)cc1` (stereo not drawn), 1.03; that for `O=Cc1ccc(Oc2cccc(C(F)(F)F)c2)nc1`, 1.2.
For `COc1cc(/C=N/O)ccc1OCc1ccc([N+](=O)[O-])cc1`, the fold change is 6.35 (active).
The result for `O=C(NC1CCCC1)c1ccc(Br)s1` reads 1.12; that for `CC(C)N1CCC(NC(=O)Nc2ccccc2)CC1`, 1.04; that for `Cc1c(C(=O)Nc2ccccc2)sc2nc3n(c(=O)c12)CCCCC3`, 1.58.
Consider `O=C1C2C3C=CC(C3)C2C(=O)N1c1ccc(-c2nc3ccccc3c(=O)o2)cc1` (stereo not drawn), for which the fold change is 1.08.
In the case of `O=C(O)c1ccc(N/N=C/c2cn(-c3ccccc3)nc2-c2cccs2)cc1`, the fold change is 6.86 (active).
The result for `O=c1[nH]c(CN2CCOCC2)nc2cc(Cl)ccc12` reads 1.04.
The result for `Cc1c(NC(=O)CSc2nnnn2-c2ccc(C(=O)O)cc2)c(=O)n(-c2ccccc2)n1C` reads 1.04; that for `O=c1[nH]n(-c2ccc([N+](=O)[O-])cc2)c(=O)c2ccccc12`, 1.
The result for `Nc1ccc(C(=O)NCc2ccccc2)cc1` reads 1; that for `O=C(Nc1cc2ccccc2oc1=O)C1CCCCC1`, 4.4 (active); that for `N/C(=N\OC(=O)c1ccc([N+](=O)[O-])cc1)c1ccccn1`, 5.12 (active).
Regarding `CC(=O)Nc1ccc(-c2csc(NC(=O)Nc3ccccc3)n2)cc1`, the fold change was 1.32.
The result for `CC(C)(c1ccccc1)c1ccc(OCCN)cc1` reads 1.16.
The result for `O=C(Nc1ccccc1)c1ccccc1NC(=O)C(F)(F)F` reads 0.9; that for `Cc1cs/c(=N\N=C\c2ccc(O)cc2)n1Cc1ccco1`, 4.11 (active).
The result for `Cc1nonc1NC(=O)CSc1nc2ccccc2cc1C#N` reads 1.83; that for `C(=N\Nc1ccc2ccccc2n1)/c1ccc2c(c1)OCO2`, 1.78; that for `COc1cc2c(cc1OC)CN(C(=O)c1ccc(S(=O)(=O)N3CCCCCC3)cc1)CC2`, 0.87.
For `O=C(NC(=S)Nc1ccc(S(=O)(=O)Nc2ncccn2)cc1)c1cccc(Br)c1`, the fold change was 0.92.
The result for `CC(=O)Nc1ccc(/C=N/NC(=O)c2cccs2)cc1` reads 3.48 (active); that for `COc1ccc(/C=N/NC(=O)Cn2cc(C(F)(F)F)ccc2=O)cc1`, 1.07.
As to `Cc1nc(-c2ccccc2)sc1C(=O)/C=C/N(C)C`, the fold change was 1.77.
The result for `COc1ccc(NC(=O)Nc2ccc3nsnc3c2)cc1` reads 3.98 (active); that for `CC(C)n1c(=O)[nH]c2cc(C(=O)Nc3ccccc3)ccc21`, 1.9; that for `O=C(CN(c1cccc(Cl)c1)S(=O)(=O)c1ccccc1)NN=C1CCCC1`, 1.17.
The result for `Cc1ccccc1NCC(=O)N/N=C\c1ccc([N+](=O)[O-])s1` reads 0.63.
The result for `C/C(=N/OC(=O)c1c(-c2c(F)cccc2Cl)noc1C)c1cnccn1` reads 1.2; that for `O=C(NCCc1ccccc1)c1ccc(NC2=NC3CS(=O)(=O)CC3S2)cc1` (stereo not drawn), 1.1.
As for `C=CCN1C2CCCC1CC(NC(=S)Nc1cccc(OC)c1)C2` (stereo not drawn), the fold change is 1.07.
The result for `CC1CCN(CC(=O)c2c[nH]c3ccccc23)CC1` reads 0.78.

The values above are taken from PubChem BioAssay AID1239 (SRMLSC, 2008).
